Results reported in the supplement of paper PMC10849652.
Targets with a hit are over-represented here; the source holds about 8,800 in all. About 0.5% of all pairs of compound and target were hits.

Compound: c1ccc([C@@H]2C[C@H]2NC2CCNCC2)cc1
Assay: log2 fold change, soluble protein after heating vs DMSO (PISA); higher = thermal stabilisation; K562 lysate, 10 uM; active = over 0.2 and 3.5 SD of the protein, either way, in both replicates (recomputed)
In short: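 Following dounce homogenisation of K562 pellets in PBS pH 7.4 with 1 mM MgCl2, crude extract at 1 mg/mL protein was incubated for 30 min with 10 μM compound. Aliquots were then heated for 3 min over 48°C-58°C and pooled, NP-40 was added to 0.5% at 4°C, and soluble protein was recovered as the supernatant at 21,000xg for 90 min. Channel-sum-equalised TMTpro 16plex LC-MS/MS quantified this protein. Each value, from duplicates, is a log-two fold change in thermal stability relative to solvent controls.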

Sequence of UniProt Q9BT25 (Q9BT25 whole entry, looked up): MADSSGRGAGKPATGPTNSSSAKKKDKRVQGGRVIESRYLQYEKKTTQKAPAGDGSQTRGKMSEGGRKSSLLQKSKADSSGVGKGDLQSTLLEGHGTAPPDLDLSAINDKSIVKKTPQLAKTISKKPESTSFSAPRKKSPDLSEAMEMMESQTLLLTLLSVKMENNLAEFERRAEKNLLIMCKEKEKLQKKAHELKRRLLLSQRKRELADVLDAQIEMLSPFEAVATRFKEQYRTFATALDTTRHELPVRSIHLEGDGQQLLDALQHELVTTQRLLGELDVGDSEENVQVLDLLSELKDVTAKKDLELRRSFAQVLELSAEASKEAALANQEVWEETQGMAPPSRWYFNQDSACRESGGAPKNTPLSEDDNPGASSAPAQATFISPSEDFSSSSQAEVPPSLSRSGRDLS
Sequence of UniProt Q9H9Y4 (Q9H9Y4 whole entry, looked up): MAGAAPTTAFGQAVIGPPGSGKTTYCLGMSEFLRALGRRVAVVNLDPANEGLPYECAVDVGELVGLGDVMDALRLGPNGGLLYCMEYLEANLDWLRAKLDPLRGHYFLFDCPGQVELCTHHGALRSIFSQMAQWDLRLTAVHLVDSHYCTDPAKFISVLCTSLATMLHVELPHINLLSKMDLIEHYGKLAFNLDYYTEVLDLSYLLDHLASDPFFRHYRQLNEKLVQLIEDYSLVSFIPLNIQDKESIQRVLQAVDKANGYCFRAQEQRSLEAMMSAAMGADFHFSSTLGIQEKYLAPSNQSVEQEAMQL
Sequence of UniProt O00425 (O00425 whole entry, looked up): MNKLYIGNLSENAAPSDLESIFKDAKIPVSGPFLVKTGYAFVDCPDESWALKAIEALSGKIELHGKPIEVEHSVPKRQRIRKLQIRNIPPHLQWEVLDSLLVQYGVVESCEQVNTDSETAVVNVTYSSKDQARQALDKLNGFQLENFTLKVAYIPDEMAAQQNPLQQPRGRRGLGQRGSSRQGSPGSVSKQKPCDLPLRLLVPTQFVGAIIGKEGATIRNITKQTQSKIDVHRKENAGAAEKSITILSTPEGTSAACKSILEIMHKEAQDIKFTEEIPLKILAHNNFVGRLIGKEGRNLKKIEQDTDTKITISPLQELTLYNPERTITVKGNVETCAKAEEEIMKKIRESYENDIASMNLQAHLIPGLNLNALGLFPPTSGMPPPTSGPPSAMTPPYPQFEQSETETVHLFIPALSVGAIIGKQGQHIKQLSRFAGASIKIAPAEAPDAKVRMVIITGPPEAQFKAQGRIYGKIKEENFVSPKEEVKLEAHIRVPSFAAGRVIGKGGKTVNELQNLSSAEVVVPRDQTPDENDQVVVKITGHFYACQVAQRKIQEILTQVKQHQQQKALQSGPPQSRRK
Sequence of UniProt P17096 (P17096 whole entry, looked up): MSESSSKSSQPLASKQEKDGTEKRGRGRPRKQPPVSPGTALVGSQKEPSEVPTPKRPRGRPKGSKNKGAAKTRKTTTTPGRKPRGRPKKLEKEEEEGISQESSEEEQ
Sequence of UniProt Q01628 (Q01628 whole entry, looked up): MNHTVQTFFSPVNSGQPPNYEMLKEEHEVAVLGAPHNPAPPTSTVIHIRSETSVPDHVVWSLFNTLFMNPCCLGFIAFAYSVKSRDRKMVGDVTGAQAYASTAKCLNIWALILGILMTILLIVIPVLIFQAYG
Sequence of UniProt O43824 (O43824 whole entry, looked up): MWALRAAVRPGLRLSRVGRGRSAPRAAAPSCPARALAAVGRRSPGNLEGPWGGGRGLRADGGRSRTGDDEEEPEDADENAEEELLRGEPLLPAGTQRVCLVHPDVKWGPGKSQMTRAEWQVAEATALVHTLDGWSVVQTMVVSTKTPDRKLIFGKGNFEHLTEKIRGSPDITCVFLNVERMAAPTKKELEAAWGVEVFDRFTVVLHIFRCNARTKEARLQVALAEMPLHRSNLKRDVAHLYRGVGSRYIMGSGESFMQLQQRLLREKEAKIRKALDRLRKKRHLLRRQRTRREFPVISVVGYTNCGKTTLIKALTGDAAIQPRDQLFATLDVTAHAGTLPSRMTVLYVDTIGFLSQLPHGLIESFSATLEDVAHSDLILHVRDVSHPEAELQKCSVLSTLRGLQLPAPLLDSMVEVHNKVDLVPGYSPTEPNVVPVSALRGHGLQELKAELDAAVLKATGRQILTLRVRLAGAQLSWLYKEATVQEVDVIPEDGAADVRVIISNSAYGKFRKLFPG
Sequence of UniProt Q9NSC5 (Q9NSC5 whole entry, looked up): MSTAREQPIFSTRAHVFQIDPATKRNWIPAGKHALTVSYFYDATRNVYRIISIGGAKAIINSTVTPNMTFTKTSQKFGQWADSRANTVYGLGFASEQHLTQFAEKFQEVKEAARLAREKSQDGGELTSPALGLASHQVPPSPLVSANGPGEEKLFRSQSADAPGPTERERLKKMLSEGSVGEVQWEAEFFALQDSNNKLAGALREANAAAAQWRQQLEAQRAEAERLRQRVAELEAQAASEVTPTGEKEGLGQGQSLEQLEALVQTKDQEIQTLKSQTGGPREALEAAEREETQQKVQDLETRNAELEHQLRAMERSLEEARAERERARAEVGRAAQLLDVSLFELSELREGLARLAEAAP
Sequence of UniProt Q7Z4Q2 (Q7Z4Q2 whole entry, looked up): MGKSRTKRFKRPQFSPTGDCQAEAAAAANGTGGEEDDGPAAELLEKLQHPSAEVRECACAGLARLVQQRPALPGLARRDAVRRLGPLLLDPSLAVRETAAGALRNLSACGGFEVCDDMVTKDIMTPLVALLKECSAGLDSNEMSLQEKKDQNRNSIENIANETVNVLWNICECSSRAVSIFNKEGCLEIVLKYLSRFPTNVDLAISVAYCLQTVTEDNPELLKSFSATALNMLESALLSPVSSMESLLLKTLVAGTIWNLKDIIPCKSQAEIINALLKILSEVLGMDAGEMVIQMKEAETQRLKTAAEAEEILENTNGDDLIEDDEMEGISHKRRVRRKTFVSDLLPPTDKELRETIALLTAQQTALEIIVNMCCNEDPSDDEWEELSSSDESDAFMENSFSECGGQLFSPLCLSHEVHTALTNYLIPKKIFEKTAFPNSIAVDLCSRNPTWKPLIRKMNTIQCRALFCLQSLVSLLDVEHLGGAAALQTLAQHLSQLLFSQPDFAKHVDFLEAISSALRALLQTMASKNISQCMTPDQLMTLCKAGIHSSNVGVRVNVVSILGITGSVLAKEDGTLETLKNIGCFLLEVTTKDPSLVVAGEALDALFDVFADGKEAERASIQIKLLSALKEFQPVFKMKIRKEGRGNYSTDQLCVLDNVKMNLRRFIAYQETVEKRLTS
Sequence of UniProt Q9Y573 (Q9Y573 whole entry, looked up): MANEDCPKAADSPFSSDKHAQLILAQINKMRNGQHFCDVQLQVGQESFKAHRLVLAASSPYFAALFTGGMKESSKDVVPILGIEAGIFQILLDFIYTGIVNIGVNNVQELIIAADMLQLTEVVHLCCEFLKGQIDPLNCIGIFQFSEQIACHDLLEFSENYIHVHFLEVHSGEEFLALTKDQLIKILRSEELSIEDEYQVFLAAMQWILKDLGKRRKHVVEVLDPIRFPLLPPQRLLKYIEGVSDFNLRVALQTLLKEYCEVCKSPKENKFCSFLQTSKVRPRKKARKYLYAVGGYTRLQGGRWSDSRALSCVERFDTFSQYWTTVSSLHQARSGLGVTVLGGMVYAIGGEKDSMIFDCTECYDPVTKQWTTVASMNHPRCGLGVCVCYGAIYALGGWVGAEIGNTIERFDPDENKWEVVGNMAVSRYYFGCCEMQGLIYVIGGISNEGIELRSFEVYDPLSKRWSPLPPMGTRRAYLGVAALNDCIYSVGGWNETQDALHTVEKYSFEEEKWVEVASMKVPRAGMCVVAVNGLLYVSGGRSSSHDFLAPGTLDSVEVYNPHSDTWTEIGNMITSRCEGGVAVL
Sequence of UniProt Q96EW2 (Q96EW2 whole entry, looked up): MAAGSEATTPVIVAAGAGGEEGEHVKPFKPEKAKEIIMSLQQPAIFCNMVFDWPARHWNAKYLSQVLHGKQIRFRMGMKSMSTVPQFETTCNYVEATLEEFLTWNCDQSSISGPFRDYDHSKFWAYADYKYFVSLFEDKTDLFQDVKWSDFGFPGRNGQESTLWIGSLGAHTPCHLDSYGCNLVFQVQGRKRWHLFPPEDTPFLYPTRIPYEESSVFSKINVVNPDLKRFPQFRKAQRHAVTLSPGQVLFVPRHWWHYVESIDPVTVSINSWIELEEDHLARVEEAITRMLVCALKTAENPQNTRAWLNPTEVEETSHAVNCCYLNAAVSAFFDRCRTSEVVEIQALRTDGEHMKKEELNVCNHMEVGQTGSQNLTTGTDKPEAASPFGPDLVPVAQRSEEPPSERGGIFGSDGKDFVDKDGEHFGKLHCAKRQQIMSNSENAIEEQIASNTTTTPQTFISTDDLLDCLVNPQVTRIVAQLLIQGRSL
Sequence of UniProt P22692 (P22692 whole entry, looked up): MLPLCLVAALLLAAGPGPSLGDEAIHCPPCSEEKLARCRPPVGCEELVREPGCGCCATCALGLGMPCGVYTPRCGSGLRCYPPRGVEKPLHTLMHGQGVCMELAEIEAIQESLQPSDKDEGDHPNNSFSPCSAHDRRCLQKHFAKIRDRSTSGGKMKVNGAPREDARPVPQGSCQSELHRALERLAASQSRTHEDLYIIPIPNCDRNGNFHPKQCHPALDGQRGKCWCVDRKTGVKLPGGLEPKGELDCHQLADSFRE
Sequence of UniProt Q96A47 (Q96A47 whole entry, looked up): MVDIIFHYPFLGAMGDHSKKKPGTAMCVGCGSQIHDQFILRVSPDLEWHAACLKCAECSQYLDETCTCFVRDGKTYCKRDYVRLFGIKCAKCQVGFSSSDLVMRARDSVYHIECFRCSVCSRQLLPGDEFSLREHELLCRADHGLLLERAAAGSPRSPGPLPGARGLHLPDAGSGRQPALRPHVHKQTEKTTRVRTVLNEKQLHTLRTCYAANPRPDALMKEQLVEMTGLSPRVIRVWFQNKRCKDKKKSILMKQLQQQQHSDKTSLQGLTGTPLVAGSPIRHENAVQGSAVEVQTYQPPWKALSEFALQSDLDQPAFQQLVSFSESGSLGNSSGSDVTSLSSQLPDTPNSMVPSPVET

Target	log2 fold change
HAUS5 (UniProt O94927)	0.089 (inactive)
GNB4 (UniProt Q9HAV0)	-0.05 (inactive)
ISL2 (UniProt Q96A47)	0.207 (inactive)
IMPDH2 (UniProt H0Y4R1)	-0.203 (inactive)
KDM1A (UniProt O60341)	0.817 (active)
IGF2BP3 (UniProt O00425)	-0.002 (inactive)
KATNBL1 (UniProt Q9H079)	-0.071 (inactive)
GTPBP6 (UniProt O43824)	0.118 (inactive)
GORASP1 (UniProt Q9BQQ3)	0.042 (inactive)
ITGB1BP2 (UniProt Q9UKP3)	-0.029 (inactive)
GIT1 (UniProt Q9Y2X7)	0.073 (inactive)
HNRNPUL1 (UniProt M0R247)	-0.044 (inactive)
H3-3A (UniProt P84243)	-0.004 (inactive)
HAUS8 (UniProt Q9BT25)	0 (inactive)
JAK3 (UniProt P52333)	0.254 (inactive)
HMGA1 isoform 2 (UniProt P17096)	0.419 (inactive)
IGFBP4 (UniProt P22692)	-0.171 (inactive)
HOMER3 (UniProt Q9NSC5)	0 (inactive)
IPP (UniProt Q9Y573)	0.02 (inactive)
IFITM3 (UniProt Q01628)	0.026 (inactive)
IRS2 (UniProt Q9Y4H2)	-0.354 (inactive)
HEATR3 (UniProt Q7Z4Q2)	0.028 (inactive)
HSPA8 (UniProt E9PN89)	-0.393 (inactive)
GIPC3 (UniProt Q8TF64)	-0.075 (inactive)
IRF2BPL (UniProt Q9H1B7)	-0.134 (inactive)
GPN2 (UniProt Q9H9Y4)	-0.034 (inactive)
HSPBAP1 (UniProt Q96EW2)	0.006 (inactive)
GLB1 (UniProt P16278)	-0.019 (inactive)
HNRNPD isoform 3 (UniProt Q14103)	-0.003 (inactive)
GYPA, A0A2R8Y7F9	-0.163 (inactive)
